Active and inactive are the calls of the source.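 The calls were made as follows: active = GFP response above 150% of the DMSO control; inconclusive = Under 70 cell events counted for a yeast strain; inactive = the rest.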
Experiment: yeast TOR pathway CIT2-GFP reporter retest – flow cytometry, third cherry pick, single plex, confirmation (AID 504340);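 also: median GFP fluorescence over all cells with no mother versus daughter split; sample signal as a ratio to the plate DMSO mean so 100% equals DMSO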
Conditions: S. cerevisiae CIT2-GFP strain, 3 h, at 10 µM, active compounds read high

Q: For `Cc1ccc2c(c1N)C(=O)c1ccccc1C2=O`, which GFP response vs DMSO is on record?
A: 109% (inactive)

Q: For `C/C(O)=C(\C#N)C(=O)Nc1cc(Br)ccc1Br`, which GFP response vs DMSO is on record?
A: 116% (inactive)

Q: With `CCN1CCN(c2ncnc3ccc(Br)cc23)CC1` as the compound, how does the GFP response vs DMSO read?
A: 109% (inactive)

Q: Which GFP response vs DMSO does the source give for `CN(C)C(=O)Oc1ccnc2cc(Cl)ccc12` here?
A: 106% (inactive)

Q: For `CN(C)C(=O)Oc1ccc(Cl)c2cccnc12`, which GFP response vs DMSO is on record?
A: 104% (inactive)

Q: Which GFP response vs DMSO does the source give for `CN1CCN(c2ncnc3ccc(Br)cc23)CC1` here?
A: 103% (inactive)

Source: PubChem BioAssay AID504340 (NMMLSC, 2011)
